3T3 cytotox: Cytotoxic Profiling in NIH 3T3 Cell Line of Diverse Libraries Using Quantitative High-Throughput Screening; NIH 3T3 viability, CellTiter-Glo ATP luminescence, 48-72 h; Potency, µM (series often up to 96.7 µM), without a hit: at the top dose activity change, negative = cytotoxicity, actives largely listed as inhibitors; 4.3% of 94,000 active; AID 1345082, 2018; also: % is scaled to controls: 0 for no effect and ±100 for the full control effect; nearly all actives have a fitted effect of over 55% in size
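First NIH 3T3 cells are plated at 400 cells/well; next compound is pinned in; then plates incubate 48 or 72 hr at 37 °C; finally CellTiter-Glo is added and luminescence read after 10 min.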
FLuc inh-1: Firefly luciferase inhibition profiling of diverse chemical library using quantitative high-throughput screening; Luciferin 4-monooxygenase (Photinus pyralis), P08659; purified P. pyralis luciferase, luminescence, biochemical; Potency, µM (highest dose often 115 µM), hits mostly inhibitors; 2.5% of 76,000 active; also: % is scaled to controls: 0 for no effect and ±100 for the full control effect; nearly all actives have a fitted effect of over 65% in size
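FLuc 10nM, D-luciferin 10uM, ATP 10uM, Mg acetate 10mM, Tris acetate pH 7.5, Tween/BSA; cpd qHTS; enzyme added last; CCD luminescence.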
hNpr1 antagonist: Natriuretic polypeptide receptor (hNpr1) antagonism - Primary qHTS. Atrial natriuretic peptide receptor 1 (Homo sapiens), P16066. HEK293 hNpr1 GloSensor cGMP, ANP-stimulated luminescence. Potency, µM (top dose mostly 46.3 µM), inactives show top-dose activity change, negative = inhibition, actives largely listed as inhibitors. 1.6% of 76,000 active. AID 1347048, 2019; calls by dose curve; also: % is scaled to controls: 0 for no effect and ±100 for the full control effect; nearly all actives have a fitted effect of over 60% in size
Target sequence (P16066 whole entry, looked up): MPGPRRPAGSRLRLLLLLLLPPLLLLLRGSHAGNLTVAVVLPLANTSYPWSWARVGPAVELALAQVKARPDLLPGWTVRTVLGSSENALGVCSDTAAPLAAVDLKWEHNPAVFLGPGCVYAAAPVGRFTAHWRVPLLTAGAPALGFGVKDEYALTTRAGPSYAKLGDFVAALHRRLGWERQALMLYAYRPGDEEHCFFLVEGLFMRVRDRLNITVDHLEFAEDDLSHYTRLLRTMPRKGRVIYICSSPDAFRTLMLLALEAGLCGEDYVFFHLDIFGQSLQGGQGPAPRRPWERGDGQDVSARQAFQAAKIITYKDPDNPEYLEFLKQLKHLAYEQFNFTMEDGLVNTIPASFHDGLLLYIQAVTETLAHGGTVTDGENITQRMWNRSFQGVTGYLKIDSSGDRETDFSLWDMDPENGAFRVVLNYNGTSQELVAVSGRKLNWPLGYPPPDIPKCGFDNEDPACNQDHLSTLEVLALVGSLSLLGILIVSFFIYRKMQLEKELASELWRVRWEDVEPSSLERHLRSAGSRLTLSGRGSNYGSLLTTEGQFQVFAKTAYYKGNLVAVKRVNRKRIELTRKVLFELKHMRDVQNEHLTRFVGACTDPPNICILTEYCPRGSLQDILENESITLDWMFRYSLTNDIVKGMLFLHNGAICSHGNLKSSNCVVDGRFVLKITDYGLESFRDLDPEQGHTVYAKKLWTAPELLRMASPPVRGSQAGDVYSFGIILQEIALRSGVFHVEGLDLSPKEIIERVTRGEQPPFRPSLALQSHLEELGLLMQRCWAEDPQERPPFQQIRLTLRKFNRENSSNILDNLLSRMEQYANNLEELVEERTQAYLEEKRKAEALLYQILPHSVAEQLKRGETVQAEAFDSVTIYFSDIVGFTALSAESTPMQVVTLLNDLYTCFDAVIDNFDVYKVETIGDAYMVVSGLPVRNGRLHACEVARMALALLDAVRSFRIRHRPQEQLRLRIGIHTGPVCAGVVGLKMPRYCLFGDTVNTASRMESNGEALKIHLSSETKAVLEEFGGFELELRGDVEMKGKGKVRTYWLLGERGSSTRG
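Compound pre-incubated 30 min at room temperature on GloSensor-loaded HEK293 cells stably carrying hNpr1 and the pGS-40F cGMP biosensor. Stimulation uses hNppA at 0.1 nM final; luminescence is taken at baseline and 20 min post-agonist.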
HEK cytotox: Cytotoxic Profiling in HEK 293 Cell Line of Diverse Libraries Using Quantitative High-Throughput Screening | HEK 293 viability, ATP luminescence (CellTiter-Glo), 48-72 h | Potency, µM (highest dose often 115 µM), for the others: top-dose activity change, negative = cytotoxicity, hits mostly inhibitors | 6.6% of 94,000 active | AID 1345083, 2018; also: % is scaled to controls: 0 for no effect and ±100 for the full control effect; nearly all actives have a fitted effect of over 60% in size
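HEK 293 seeded at 250 cells/well receive compound via pintool. After 48 or 72 hr at 37 degree Celsius, 5% CO2 and 95% humidity, CellTiter-Glo is dispensed and luminescence read following 10 min at room temperature.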
FLuc SDR no ATP: Firefly luciferase (FLuc-C-HiBiT) SDR gain of signal screen - without ATP | shares compounds with FLuc inh-1 | Purified FLuc-C-HiBiT, Nano-Glo HiBiT luminescence, no ATP | Potency, µM (highest dose often 32.7 µM), inactives show at the top dose activation (signal gain), actives largely listed as activators | 7.8% of 1,300 active | AID 1963318, 2024; also: nearly all actives have a fitted effect of over 55% in size
FLuc SDR ATP: Firefly luciferase (FLuc-C-HiBiT) SDR gain of signal screen - plus ATP. purified FLuc-C-HiBiT + ATP, HiBiT complementation luminescence. Potency, µM (top dose mostly 32.7 µM), for inactives: top-dose activation (gain of signal), hits mostly activators. AID 1963319, 2024. 8.7% of 1,300 active. shares compounds with FLuc inh-1;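 also: signal reports ligand binding via conformational change of the enzyme rather than luciferase catalysis; % of control where 0% means no effect; nearly all actives have a fitted effect of over 55% in size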
FLuc inh-2: Firefly luciferase (FLuc-C-HiBiT) enzymatic inhibition screen - Functional assay | shares compounds with FLuc inh-1 | purified FLuc-C-HiBiT enzyme, luciferin luminescence | Potency, µM (doses to about 32.7 µM), without a hit: at the highest dose activity change, negative = inhibition, most hits filed as inhibitors | 42% of 1,300 active; also: % is scaled to controls: 0 for no effect and ±100 for the full control effect; nearly all actives have a fitted effect of over 70% in size
Active calls of the source: *; i = inactive; u = inconclusive; x = not tested or not shown; [ ] = remark or other dose. This is a sample that favours compounds with a hit; in the whole collection about 11% have one here. Unless noted, calls follow the shape of the dose curve; as a rule, active = well fitted curve in the direction sought with a large enough effect; inconclusive = small, poorly fitted or top-dose-only effect, or another doubt; inactive = no such curve, though single readings can be large; an effect the other way counts as inactive or inconclusive. Potency is read from the fitted curve at half-maximal effect.

SMILES | 3T3 cytotox | FLuc inh-1 | hNpr1 antagonist | HEK cytotox | FLuc SDR no ATP | FLuc SDR ATP | FLuc inh-2
COc1ccc(C(=O)N2CCC(c3n[nH]c(=O)n3Cc3ccc(F)cc3)CC2)cc1F | u | i | -1% | -4% | x | x | x
Cc1cn2nc(-c3nc(C4CCCN(C(=O)c5ccccc5)C4)no3)cc2c(=O)[nH]1 (stereo not drawn) | -22% | u | 0% | -15% | x | x | x
Cc1noc(C)c1-c1cc2cc(CN(C)C)oc2c(NCc2ccccc2)n1 | u | i | 2%[70.6 µM] | u | x | x | x
COc1cccc(CC(=O)NC2CCN(C(=O)c3cc4c(=O)[nH]c(C)cn4n3)CC2)c1 | 4% | i | 17% | 7% | x | x | x
C[C@H](C(=O)NCCN1CCOCC1)C1CC[C@@]2(C)Cc3sc(-c4ccccc4)nc3[C@@H](C)[C@@H]2[C@H]1O (stereo partly drawn) | u | 11µM* | u | u | 2.2µM* | u | 0.99µM*
O=C(Cc1c[nH]c2ncc(-c3ccoc3)cc12)N1CCOCC1 | u | i | -12%[70.6 µM] | u | x | x | x
O=C1NCc2ccccc2CC12CCN(Cc1ccc(F)cc1)C2 (stereo not drawn) | 4% | x | x | u | x | x | x
CCOC(=O)N1CCCC1c1noc2nc(C)cc(C(=O)NC)c12 (stereo not drawn) | -4% | x | x | 2% | x | x | x
Cc1ccc(C2=NC(c3ccccc3)=Nc3ccc(Cl)cc3N2)cc1 | x | x | x | x | 13% | 10% | -9%
CCOc1ccccc1CN1CCN(C(=O)[C@H]2CCC[C@H]2NC(=O)c2ccncc2)CC1 | i | i | -2% | i | x | x | x
Cc1cccc(CCNC(=O)c2sc3nc4n(c(=O)c3c2C)CCCC4)c1 | x | x | x | x | 11% | 8% | -5%
CSc1ccc(-c2cccc(CN3CCC(NC(=O)C(C)(C)C)CC3)c2)cc1 | -25% | x | x | u | x | x | x
Cc1noc(-c2nc(-c3cccc(F)c3)no2)n1 | -6% | u | -19% | u | x | x | x
COCCCNC(=O)c1ccc2nnc(Cc3ccco3)n2c1 | 2%[138 µM] | x | x | i | x | x | x
CC(C)COc1ccc(C(=O)Nc2onc3c2CCCC3)cc1 | x | x | x | x | 28% | u | 2µM*
CCn1c(C2CCCN(C(=O)Nc3ccc4c(c3)OCCO4)C2)nn(C)c1=O (stereo not drawn) | 1% | 6.3µM* | -26% | 8% | 25% | 18% | u
CCC(=O)Nc1cc(-c2nc3ccccc3s2)c(Cl)cc1Cl | x | x | x | x | 17% | 11% | -5%
c1c(-c2nc(C3CCOC3)no2)sc2c1CCCC2 (stereo not drawn) | u | 0.63µM* | 8.9µM* | u | 21% | u | 5.6µM*
c1ccc(Nc2ncc(-c3cccnc3)c3c2OCC3)cc1 | x | x | x | x | 22%[65.7 µM] | u | u
COC(=O)c1ccc(NC(=O)N2CCC(CCOc3ccc(F)cc3)C2)cc1 (stereo not drawn) | -20% | i | u | u | x | x | x
Cc1cc(-c2cc3c(cn2)CN(Cc2ccccn2)CCN3)ccn1 | 89µM* | 14µM* | 2%[70.6 µM] | u | 21%[49.3 µM] | 19%[49.3 µM] | u
CCOc1ccc(-c2cc(CCCC(=O)NCCc3ccc(OCC)c(OCC)c3)no2)cc1 | x | x | x | x | 13% | u | 3.5µM*
COc1ccc(-c2noc([C@@H]3C[C@@H](O)CN3Cc3ccccc3)n2)cc1 | u | u | -30%[70.6 µM] | u | x | x | x

Compound activity from PubChem.
